Experimental data from ChEMBL document CHEMBL1157539, “Thousands of chemical starting points for antimalarial lead identification” (Nature, 2010).

These compounds were tested on Plasmodium falciparum (assay: GSK_TCMDC: Inhibition of Plasmodium falciparum 3D7 in whole red blood cells, using parasite LDH activity as an index of growth. Test compounds present at 2uM).
Type: functional

`Cc1cc(C(=O)Nc2nc(-c3ccccn3)nc3ccsc23)no1` was tested. Which Inhibition did it give?
Its Inhibition is 98%.

Which Inhibition does the source give for `CCOC(=O)c1ccc(NC(=O)NCCCC2CCCN(CCCCCNC(=O)/C=C/c3ccc(Cl)c(Cl)c3)C2)cc1` (stereo not given) here?
Its Inhibition is 96%.

`O=C(N[C@@H](CC1CCCCC1)C(=O)NCCN1CCCCC1)c1ccc(O)c(-c2ccc(Cl)c(Cl)c2)c1` was tested. Which Inhibition did it give?
Its Inhibition is 97%.

For `CN(C)c1ccc(C=Cc2ccc3ccccc3n2)c(Cl)c1`, which Inhibition is on record?
Its Inhibition is 94%.

Which Inhibition does the source give for `COc1ccc(OC)c(-c2cccc(-c3cccc(NC(=O)c4ccc([N+](=O)[O-])o4)c3)n2)c1` here?
The Inhibition was 98%.

For `COc1cc2nc(C)nc(Nc3ccc(Cc4ccccc4)cc3)c2cc1OC.Cl`, which Inhibition is on record?
The Inhibition was 100%.

For `COc1cccc(Nc2nc(C)cc(NCc3ccc(-n4ccnc4)cc3)n2)c1`, which Inhibition is on record?
Its Inhibition is 100%.

For `NC(=O)c1cnc2ccc(-c3cncs3)cc2c1Nc1ccc(F)c(Cl)c1`, which Inhibition is on record?
Its Inhibition is 97%.

With `CC(=O)Nc1ccc(Cl)c(Cl)c1` as the compound, how does the Inhibition read?
Its Inhibition is 95%.

Which Inhibition does the source give for `CS(=O)(=O)O.FC(F)(F)COc1c(CCNCCCCNCCc2ccc3ccccc3c2OCC(F)(F)F)ccc2ccccc12` here?
The Inhibition was 100%.

With `Cc1ccc(CNC(=O)[C@H](Cc2ccccc2)Nc2cc(C)nc(NCc3ccccc3C)n2)cc1.O=C(O)C(F)(F)F` as the compound, how does the Inhibition read?
Its Inhibition is 97%.

`C[C@H](Cc1ccc(OCCCCCCOc2ccc(C[C@@H](C)NC(=O)[C@H](O)c3cccc(Cl)c3)cc2)cc1)NC[C@H](O)c1cccc(Cl)c1` was tested. Which Inhibition did it give?
The Inhibition was 99%.

For `CN(C)CCNCc1ccc(-c2ccc(-c3nc4cc(F)ccc4[nH]3)cc2)cc1.O=C(O)C(F)(F)F`, which Inhibition is on record?
The Inhibition was 100%.

`COc1ccc(-n2cc(CNCCCn3ccnc3)c(-c3cccc(F)c3)n2)cc1` was tested. Which Inhibition did it give?
Its Inhibition is 98%.

With `Cc1cccc2nc(-c3ccc(-c4ccc(C(=O)NCCc5cn(C)cn5)cc4)s3)[nH]c12` as the compound, how does the Inhibition read?
Its Inhibition is 88%.

Which Inhibition does the source give for `Cl.O=C(NCc1ccc(C(=O)N2CCC(N3CCCCC3)CC2)cc1)c1cc(-c2cccc(C(F)(F)F)c2)ccc1O` here?
The Inhibition was 100%.

How did the Inhibition turn out when `Cc1cc(C)n(Cc2ccc(C(=O)NCC3CCCCC3)cc2)n1` was run?
The Inhibition was 95%.

For `O=C(/C=C/c1ccc(Cl)c(Cl)c1)NC1CCN(Cc2ccc(O)cc2)CC1.O=C(O)C(F)(F)F`, which Inhibition is on record?
The Inhibition was 100%.

How did the Inhibition turn out when `O=C(NCCc1ccccc1F)c1ccc(N2CCN(c3ccncc3)CC2)cn1.O=C(O)C(F)(F)F` was run?
The Inhibition was 93%.

For `Cc1cccc2nc(-c3ccc(-c4ccc(CN5CCCC(O)C5)cc4)cc3)[nH]c12.O=C(O)C(F)(F)F` (stereo not given), which Inhibition is on record?
The Inhibition was 100%.

With `CC(C)c1ccc(-c2noc(SCC(=O)N3CCCCC3C)n2)cc1` (stereo not given) as the compound, how does the Inhibition read?
Its Inhibition is 92%.

With `COc1ccc(-c2ccc(NC(=O)c3cccc(F)c3)cc2)cc1CN1CCCN(C)CC1.O=C(O)C(F)(F)F` as the compound, how does the Inhibition read?
The Inhibition was 100%.

Which Inhibition does the source give for `COCCNCc1cccc(-c2ccccc2CN(C(=O)c2ccc3c(c2)OCO3)c2ccc(OC)cc2)c1.O=C(O)C(F)(F)F` here?
Its Inhibition is 90%.

With `CCc1cn2c3c(cc(C(=O)N[C@@H](Cc4cccc(Cl)c4)[C@H](O)CNC4CCOCC4)cc13)N(C)S(=O)(=O)CC2.O=CO` as the compound, how does the Inhibition read?
Its Inhibition is 98%.

For `Fc1ccc2[nH]c(-c3ccc(-c4cccc(CN5CCC(CCN6CCCCC6)CC5)c4)cc3)nc2c1.O=C(O)C(F)(F)F`, which Inhibition is on record?
Its Inhibition is 100%.

How did the Inhibition turn out when `Cl.O=c1cc(NCCCNCc2cc3c(Cl)cc(Cl)cc3[nH]2)[nH]c2ccccc12` was run?
Its Inhibition is 100%.

With `Cl.O=C(NC1CCC(CCN2CCc3ccc(-c4cnccn4)cc3CC2)CC1)c1cccc(-n2cccn2)c1` (stereo not given) as the compound, how does the Inhibition read?
The Inhibition was 93%.

Which Inhibition does the source give for `CCCCN(CCCC)CCNC(=O)c1ccc(-c2nc3cc(Cl)ccc3[nH]2)c(OCC)c1` here?
The Inhibition was 100%.

Which Inhibition does the source give for `CCC(=O)Nc1ccc(Nc2nc(C)cc(N3CCCC3)n2)cc1` here?
The Inhibition was 91%.

Which Inhibition does the source give for `N=C(NCCCCCCCCNC(=N)Nc1ccc(Cl)cc1)Nc1ccc(Cl)cc1` here?
Its Inhibition is 93%.

Which Inhibition does the source give for `Cc1cc(Nc2ccc(Cl)c(Cl)c2)n2nc(C)nc2n1` here?
The Inhibition was 97%.

`CC1CN(Cc2cccc(F)c2)CCN1c1ccc(NC(=O)c2ccc(F)cc2)cc1.O=C(O)C(F)(F)F` (stereo not given) was tested. Which Inhibition did it give?
Its Inhibition is 96%.

Which Inhibition does the source give for `CCOc1cc(C)ccc1C1CCN(CCCCNC(=O)c2nc(-c3ccc(C(F)(F)F)cc3)[nH]c2C)CC1.Cl` here?
The Inhibition was 100%.

Which Inhibition does the source give for `O=C(O)C(F)(F)F.Oc1ccc(CCNc2nc(NCc3cccc(OCc4cccc(F)c4)c3)nc(N3CCNCC3)n2)cc1` here?
Its Inhibition is 86%.

Which Inhibition does the source give for `CCN(CC)CCNc1ccnc2[nH]c3ccc(I)cc3c12` here?
Its Inhibition is 100%.

Which Inhibition does the source give for `Cc1cccc2nc(-c3ccc(-c4cccc(CN5CCN(CC6CCCN(C)C6)CC5)c4)s3)[nH]c12.O=C(O)C(F)(F)F` (stereo not given) here?
Its Inhibition is 100%.

For `COCCNc1nc(N2CCC(CNC(=O)c3ccc(-c4ccc(C(=O)N(C)C)cc4C)cc3)CC2)nc2cc(OC)c(OC)cc12`, which Inhibition is on record?
The Inhibition was 98%.

`Br.CCCN(CCCCCCN(CCC)CCc1ccc(O)c(O)c1)CCc1ccc(O)cc1` was tested. Which Inhibition did it give?
The Inhibition was 90%.

With `C#CCNC(=O)c1ccc(-c2ccnc(Nc3cccc(CCCN4CCOCC4)c3)n2)s1` as the compound, how does the Inhibition read?
The Inhibition was 82%.

How did the Inhibition turn out when `CCCCNCc1ccc(-c2nc(CN(CCCN3CCN(C)CC3)C(=O)Nc3cccc(Cl)c3)cs2)cc1.O=C(O)C(F)(F)F` was run?
Its Inhibition is 99%.
